Tb PGK inh: qHTS Assay to Find Inhibitors of Phosphoglycerate Kinase. Phosphoglycerate kinase, glycosomal (Trypanosoma brucei brucei), P07378. PGK/GAPDH coupled, Kinase-Glo luminescence, 60 min. Potency, µM (doses to about 57.5 µM), hits mostly inhibitors. hit rate 0.043% among 380,000; further: nearly all actives have a fitted effect of over 60% in size
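Recombinant glycosomal PGK reaction used 1,3-bisphosphoglycerate generated in-well by GAPDH (100nM final) in 100mM TEA pH 7.6, 5mM MgCl2, 0.01% Tween-20. After 60 minutes at room temperature, ATP was read by Kinase-Glo Plus luminescence end-point.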
USP1 inh: Inhibitors of USP1/UAF1: Primary Screen | Ubiquitin carboxyl-terminal hydrolase 1 (Homo sapiens), O94782 | recombinant USP1/UAF1, Ub-Rhodamine cleavage fluorescence | Potency, µM (highest dose often 57.1 µM), most hits filed as inhibitors | hit rate 0.23% among 390,000 | AID 743255, 2014; further: nearly all actives have a fitted effect of over 60% in size
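1 nM enzyme complex + cpd, 15 min RT; start with Ub-Rho 150nM final; kinetic fluorescence ex 480/em 540, 6 reads q60 s. Buffer 50mM HEPES pH 7.8, 0.5mM EDTA, 0.1 mg/ml BSA, 1mM TCEP, 0.01% Tween-20.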
PI4K2A block: qHTS for small molecular inhibitors of PI4K2A; Phosphatidylinositol 4-kinase type 2-alpha (Homo sapiens), Q9BTU6; purified PI4K2A, ADP-Glo luminescence, 1 h; hits give low values; activity change, negative = inhibition, % at 76.9 µM; hit rate 0.13% among 420,000; AID 1346378, 2018; in the data active means activity change below about -50%; inconclusive means mostly about -30% to -49%
Target sequence (Q9BTU6 whole entry, looked up): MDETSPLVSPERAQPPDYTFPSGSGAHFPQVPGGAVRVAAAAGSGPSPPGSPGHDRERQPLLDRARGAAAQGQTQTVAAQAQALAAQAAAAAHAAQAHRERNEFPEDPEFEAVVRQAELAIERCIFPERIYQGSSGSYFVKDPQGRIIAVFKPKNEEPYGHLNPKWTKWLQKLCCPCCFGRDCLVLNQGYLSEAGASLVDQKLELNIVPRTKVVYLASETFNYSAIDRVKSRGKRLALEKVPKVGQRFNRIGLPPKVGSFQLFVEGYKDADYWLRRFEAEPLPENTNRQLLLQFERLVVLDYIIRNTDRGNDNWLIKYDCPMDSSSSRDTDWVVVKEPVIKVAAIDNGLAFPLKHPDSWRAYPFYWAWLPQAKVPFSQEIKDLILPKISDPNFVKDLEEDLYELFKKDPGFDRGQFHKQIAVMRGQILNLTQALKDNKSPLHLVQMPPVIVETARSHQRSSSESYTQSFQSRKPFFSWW
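In this quantitative HTS, ADP production by PI4K2A was quantified luminescently after 1 h at ambient temperature; 100 microM adenosine served as plate-quality control.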
GLS inhibitor: qHTS for Inhibitors of Glutaminase (GLS); Glutaminase kidney isoform, mitochondrial (Homo sapiens), O94925; GLS enzymatic activity, qHTS titration; Potency, µM (highest dose often 45.5 µM), most hits filed as inhibitors; hit rate 0.21% among 410,000; AID 624170, 2012
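Compounds were pin-transferred onto hKGA, after which L-glutamine (1 mM solution) and a detection mix of glutamate oxidase, HRP and Amplex Red were added. Initial and 30 min RT fluorescence reads were collected.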
Numbers stand for hits; . = inactive; ? = inconclusive; / = no result given; [ ] = dose if it differs, or a comment. Only some compounds are listed: those with a hit (about 0.53% of all), similar ones and a draw of the others. Unless noted, the call rests on the fitted dose curve; in most records, active means well fitted curve in the direction sought with a large enough effect; inconclusive means small, poorly fitted or top-dose-only effect, or another doubt; inactive means no such curve, though single readings can be large; an effect the other way counts as inactive or inconclusive.

SMILES | Tb PGK inh | USP1 inh | PI4K2A block | GLS inhibitor
CC(=O)Nc1ccc2c(O)cc(S(=O)(=O)O)cc2c1 | . | ? | . | 10µM
O=S(=O)(Nc1cccc2ccccc12)c1cccs1 | . | . | . | .
CC(=Nc1ccc(C)cc1)c1sc2ccccc2c1O | .[11.5 µM] | ? | . | .
CCOc1ccc(NC(=O)Nc2cc(C)ccc2F)cc1 | . | . | -64 | .
CCOC(=O)N1CCc2c(sc(NCc3ccc(N(C)C)cc3)c2C(=O)Nc2ccc(OC)cc2)C1 | . | 28µM | ? | .
CC(C)CCNC(=O)c1ccc2c(c1)NC(=O)C(CS(=O)(=O)Cc1cccc(Br)c1)N2 (stereo unspecified) | . | ? | . | .
O=C(O)c1cc(S(=O)(=O)O)ccc1O | . | . | . | .
COc1ccc(C(=O)NNC(=O)c2ccccn2)cc1 | ? | . | -85 | .
CC1(C)Cc2c(sc3ncn4c(=S)[nH]nc4c23)CO1 | . | . | . | 13µM
CCC(C)NC(=O)c1c(F)c(F)c(F)c(F)c1F (stereo unspecified) | . | . | -63 | .
CC(=O)Oc1cccc2c1C(=O)c1c(OC(C)=O)cc(C(=O)O)cc1C2=O | . | . | . | .
CCOC(=O)C1Nc2ccccc2C2c3ccccc3CC12 (stereo unspecified) | . | ? | . | 14µM
CCC(C)NC(=O)C1CCN(C(=O)c2cc3sccc3n2Cc2ccc(Cl)cc2)CC1 (stereo unspecified) | . | ? | . | .
CCOc1cc(/C=C/C(=O)c2ccc(OC)c(CN3CCOCC3)c2)cc(Br)c1O | . | 35µM | . | .
O=C(CC1CCCC1)N1CC[C@H]2[C@H](CCCN2Cc2ccccc2)C1 | / | / | . | /
N#CCC[C@@H]1CC[C@]2(CCCN(C(=O)c3ccc4ccccc4n3)C2)O1 | / | / | . | /
O=C(/C=C\Nc1ccc2c(c1)OCO2)c1ccccn1 | ? | . | -55 | .
Cc1cccc(CS(=O)(=O)CC2Nc3ccc(C(=O)NCc4ccccc4)cc3NC2=O)c1 (stereo unspecified) | . | ? | . | 10µM
O=S(=O)(Nc1ccc(O)c2ccccc12)c1cccs1 | . | . | ? | 11µM
N/C(=N\OC(=O)c1ccc(Cl)cc1)c1ccccn1 | ? | . | -70 | .
COc1ccc(C(=O)O/N=C(\N)c2ccccn2)cc1 | 11µM | . | -90 | .
O=C(O)c1ccccc1-c1c2cc(Br)c(=O)c(Br)c-2oc2c(Br)c(O)c(Br)cc12 | / | / | / | .
Cc1cccc(-c2nnc(SCCC(=O)N3CCOCC3)o2)c1 | . | . | . | .
CC(=O)C(C(C)=O)C1(O)C(=O)c2ccccc2C1=O | . | 7.9µM | ? | .
CC(C)CCNC(=O)c1ccc2c(c1)NC(=O)C(CS(=O)(=O)Cc1ccc(F)cc1)N2 (stereo unspecified) | . | ? | . | 13µM
SMILES | Tb PGK inh | USP1 inh | PI4K2A block | GLS inhibitor
O=C(O)c1cc(O)c2c(c1)C(=O)c1cc(O)cc(O)c1C2=O | ? | ? | . | 18µM
CC(=O)OC[C@H]1O[C@@H](OC(C)=O)[C@H](OC(C)=O)[C@@H]1OC(C)=O | / | / | . | /
CCCCC(CC)CNC(=O)CC(C)OC(=O)CCC(=O)O (stereo unspecified) | / | / | . | /
COc1ccccc1Nc1ccc2c(O)cc(S(=O)(=O)O)cc2c1 | 22µM | ? | -59 | 2.2µM
CCCCCCCCCCCCCCCCCC(=O)OCCO | / | / | / | .
O=c1[nH]c(=O)n([C@H]2O[C@H](CO)[C@@H](O)[C@@H]2O)cc1/C=C\Br | / | / | . | /
CC(=O)N(C)C1=C(O)c2ccccc2C(=O)C1=O | . | ? | . | .
CC(=Nc1ccc(C)cc1C)c1sc2ccccc2c1O | . | 35µM | . | .
COc1ccc(S(=O)(=O)O)cc1P(=O)(c1ccccc1)c1ccccc1 | . | . | . | .
CCOc1ccc(N=C2NC(=O)S/C2=C\c2ccc(N(C)C)cc2)cc1 | . | 28µM | . | .
CC1(C)Cc2c(sc3ncn(N)c(=N)c23)CO1 | . | . | . | .
COc1ccc(C(c2c(N)[nH]c(=S)[nH]c2=O)c2c(N)[nH]c(=S)[nH]c2=O)cc1 | . | . | . | 11µM
Cc1c(/C=C2\NC(=O)NC2=O)c2ccccc2n1C | . | . | . | 13µM
COC(=O)c1cc2c(C)c(C)c3ccccn3c-2c1C(=O)OC | . | ? | . | .
c1ccc(-c2c[nH]c3cccc(C4CCCCC4)c23)cc1 | / | / | . | /
CCOc1ccc(/C=C2/SC(=O)NC2=S)cc1 | . | . | . | .
O=C1C(Cl)=C(NCCN2CCCCC2)C(=O)c2ccccc21 | . | 18µM | . | .
Cc1cccc(-c2nnc(SCCC(=O)O)o2)c1 | . | ? | -60 | .
CC(=O)c1cccc(N(C(=O)Cn2nnc3ccccc32)C(C(=O)NC2CCCCC2)c2cn(C)nc2C)c1 (stereo unspecified) | . | . | . | 7.9µM
CC(C)C[C@H]1COc2cc(Br)ccc2S(=O)(=O)N1Cc1cn(CCC2OCCO2)nn1 | / | / | . | /
CC1c2ccccc2CN1NC(=O)c1ccc(Cl)c(S(N)(=O)=O)c1 (stereo unspecified) | / | / | . | /
O=C(CCOCCOCCOCCOCCC(=O)Nc1c(I)cc(I)c(C(=O)O)c1I)Nc1c(I)cc(I)c(C(=O)O)c1I | / | / | . | /
Cc1ccsc1/C=N/Nc1nc(=O)[nH]nc1C | 28µM | . | -71 | .
O=C(O)c1cccc2cccc(-c3c4ccc(=O)c(O)c-4oc4c(O)c(O)ccc34)c12 | 2.5µM | ? | -55 | 1.8µM
NS(=O)(=O)c1cc(C(=O)NN2C[C@H]3[C@H]4CCC(C4)[C@H]3C2)ccc1Cl | / | / | . | /
SMILES | Tb PGK inh | USP1 inh | PI4K2A block | GLS inhibitor
N/C(=N\OC(=O)c1ccccc1Cl)c1ccccn1 | ? | . | -51 | .
CCOC(=O)C1Nc2c(F)cc(C)cc2C2c3ccccc3CC12 (stereo unspecified) | . | . | . | .
C#CCOCCOCCOCCNc1nc(N2CCOCC2)nc(N2CCN(C(=O)[C@H](Cc3cc4ccccc4[nH]3)n3cc([C@@H](N)C(C)CC)nn3)CC2)n1 (stereo partly specified) | . | 45µM | . | .
O=[N+]([O-])c1ccc(C=Nc2cccc3ccccc23)s1 | . | 14µM | . | ?
c1ccc(-c2cn3c(n2)-c2ccccc2C3)cc1 | ? | . | -51 | .
COc1cc(OC)cc(C(=O)NNC(=O)c2ccccn2)c1 | . | . | . | .
Cc1ccc2nc(N)[nH]c(=O)c2c1Sc1ccncc1 | / | / | . | .
O=C(NCCN1CCCC1)c1ccccc1Cl | . | . | . | .
Nc1ccc2c(O)cc(S(=O)(=O)O)cc2c1 | ? | ? | . | 4µM
N/C(=N\OC(=O)c1ccc(Cl)c(Cl)c1)c1ccccn1 | . | . | . | .
CC(C)C[C@@H]1COc2cc(Br)ccc2S(=O)(=O)N1Cc1cn(CC2CCCCC2)nn1 | / | / | . | /
Cc1ccc(C(=O)O/N=C(\N)c2ccccn2)c(C)c1 | 16µM | . | -85 | .

Compound activity: PubChem, National Center for Advancing Translational Sciences (NCATS)
